From ChEMBL document CHEMBL1961873, “Compounds: GSK PKIS; Assays: Nanosyn kinase panel” (2012)

Assays:
[1] = molecular target: T1, Tyrosine-protein kinase receptor TYRO3 (Homo sapiens) (UniProt Q06418); conditions: at 1 µM
T1 sequence (whole entry): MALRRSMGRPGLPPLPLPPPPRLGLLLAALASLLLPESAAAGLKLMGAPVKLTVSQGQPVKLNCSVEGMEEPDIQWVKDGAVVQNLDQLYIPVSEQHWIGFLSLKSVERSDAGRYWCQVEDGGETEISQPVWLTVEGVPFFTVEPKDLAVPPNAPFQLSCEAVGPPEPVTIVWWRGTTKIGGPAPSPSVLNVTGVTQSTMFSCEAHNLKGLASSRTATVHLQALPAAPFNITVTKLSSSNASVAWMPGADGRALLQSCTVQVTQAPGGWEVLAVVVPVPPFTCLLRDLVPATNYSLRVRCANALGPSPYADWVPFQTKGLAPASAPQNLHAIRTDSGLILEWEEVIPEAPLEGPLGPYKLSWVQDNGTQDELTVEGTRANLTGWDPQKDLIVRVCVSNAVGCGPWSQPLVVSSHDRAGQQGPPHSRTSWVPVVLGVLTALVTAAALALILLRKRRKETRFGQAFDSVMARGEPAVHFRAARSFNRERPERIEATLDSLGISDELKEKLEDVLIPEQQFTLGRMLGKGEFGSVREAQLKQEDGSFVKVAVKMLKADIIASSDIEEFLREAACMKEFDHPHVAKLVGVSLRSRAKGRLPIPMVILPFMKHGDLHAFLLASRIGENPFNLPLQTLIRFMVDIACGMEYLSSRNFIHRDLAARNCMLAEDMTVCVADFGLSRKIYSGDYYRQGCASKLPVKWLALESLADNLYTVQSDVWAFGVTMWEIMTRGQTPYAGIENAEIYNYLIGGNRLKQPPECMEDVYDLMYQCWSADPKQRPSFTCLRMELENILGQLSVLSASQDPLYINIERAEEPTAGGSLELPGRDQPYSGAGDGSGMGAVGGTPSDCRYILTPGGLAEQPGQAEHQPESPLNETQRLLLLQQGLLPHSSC

[2] = molecular target: Tyrosine-protein kinase Yes (Homo sapiens) (UniProt P07947); conditions: at 0.1 µM
[3] = molecular target: Tyrosine-protein kinase Yes (Homo sapiens) (UniProt P07947); conditions: at 1 µM
[4] = molecular target: T2, Tyrosine-protein kinase ZAP-70 (Homo sapiens) (UniProt P43403); conditions: at 0.1 µM
T2 sequence (whole entry): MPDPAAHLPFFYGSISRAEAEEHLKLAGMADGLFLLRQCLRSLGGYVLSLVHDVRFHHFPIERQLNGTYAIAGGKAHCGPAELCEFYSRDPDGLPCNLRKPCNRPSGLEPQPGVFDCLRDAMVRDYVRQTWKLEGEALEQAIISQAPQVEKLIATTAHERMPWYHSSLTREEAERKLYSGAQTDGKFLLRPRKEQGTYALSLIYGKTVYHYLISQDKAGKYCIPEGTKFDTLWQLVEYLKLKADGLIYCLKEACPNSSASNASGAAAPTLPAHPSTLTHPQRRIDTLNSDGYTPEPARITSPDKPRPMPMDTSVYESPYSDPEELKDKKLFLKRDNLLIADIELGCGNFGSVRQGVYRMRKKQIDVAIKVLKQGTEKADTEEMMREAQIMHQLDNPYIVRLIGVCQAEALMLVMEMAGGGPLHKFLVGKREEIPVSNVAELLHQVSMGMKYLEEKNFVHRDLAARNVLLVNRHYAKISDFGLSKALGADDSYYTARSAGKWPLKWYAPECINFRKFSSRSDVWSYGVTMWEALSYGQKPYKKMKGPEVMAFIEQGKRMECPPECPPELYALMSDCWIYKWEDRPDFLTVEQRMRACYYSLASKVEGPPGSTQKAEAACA

[5] = molecular target: T2, Tyrosine-protein kinase ZAP-70 (Homo sapiens); conditions: at 1 µM
[6] = molecular target: Serine/threonine-protein kinase B-raf (Homo sapiens) (UniProt P15056); conditions: at 0.1 µM
[7] = molecular target: Serine/threonine-protein kinase B-raf (Homo sapiens) (UniProt P15056); conditions: at 1 µM
[8] = system: Serine/threonine-protein kinase B-raf (Homo sapiens), P15056 [V600E]; conditions: at 0.1 µM
[9] = system: Serine/threonine-protein kinase B-raf (Homo sapiens), P15056 [V600E]; conditions: at 1 µM
[10] = molecular target: RAF proto-oncogene serine/threonine-protein kinase (Homo sapiens) (UniProt P04049); conditions: at 0.1 µM;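 further: values are mean CRAF kinase inhibition from profiling of the GSK Published Kinase Inhibitor Set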
RAF proto-oncogene serine/threonine-protein kinase (Homo sapiens), sequence (P04049 whole entry): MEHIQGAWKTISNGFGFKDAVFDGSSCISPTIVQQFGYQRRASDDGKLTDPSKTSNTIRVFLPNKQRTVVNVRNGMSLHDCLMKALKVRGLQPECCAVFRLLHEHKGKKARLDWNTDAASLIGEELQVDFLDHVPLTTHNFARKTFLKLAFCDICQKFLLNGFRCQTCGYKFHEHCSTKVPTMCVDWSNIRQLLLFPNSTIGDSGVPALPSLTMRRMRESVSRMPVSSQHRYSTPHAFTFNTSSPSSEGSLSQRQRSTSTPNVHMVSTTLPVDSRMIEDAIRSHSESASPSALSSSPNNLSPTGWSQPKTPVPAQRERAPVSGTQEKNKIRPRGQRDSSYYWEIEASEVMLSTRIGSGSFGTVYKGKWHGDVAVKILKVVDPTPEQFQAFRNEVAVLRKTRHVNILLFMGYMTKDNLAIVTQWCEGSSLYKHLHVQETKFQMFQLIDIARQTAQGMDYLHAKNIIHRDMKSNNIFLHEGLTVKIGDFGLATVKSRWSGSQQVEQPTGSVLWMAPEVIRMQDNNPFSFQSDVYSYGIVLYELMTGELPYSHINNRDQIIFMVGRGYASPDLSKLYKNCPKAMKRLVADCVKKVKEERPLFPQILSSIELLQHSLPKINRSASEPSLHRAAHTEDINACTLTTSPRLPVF

Serine/threonine-protein kinase B-raf (Homo sapiens), sequence (P15056 whole entry): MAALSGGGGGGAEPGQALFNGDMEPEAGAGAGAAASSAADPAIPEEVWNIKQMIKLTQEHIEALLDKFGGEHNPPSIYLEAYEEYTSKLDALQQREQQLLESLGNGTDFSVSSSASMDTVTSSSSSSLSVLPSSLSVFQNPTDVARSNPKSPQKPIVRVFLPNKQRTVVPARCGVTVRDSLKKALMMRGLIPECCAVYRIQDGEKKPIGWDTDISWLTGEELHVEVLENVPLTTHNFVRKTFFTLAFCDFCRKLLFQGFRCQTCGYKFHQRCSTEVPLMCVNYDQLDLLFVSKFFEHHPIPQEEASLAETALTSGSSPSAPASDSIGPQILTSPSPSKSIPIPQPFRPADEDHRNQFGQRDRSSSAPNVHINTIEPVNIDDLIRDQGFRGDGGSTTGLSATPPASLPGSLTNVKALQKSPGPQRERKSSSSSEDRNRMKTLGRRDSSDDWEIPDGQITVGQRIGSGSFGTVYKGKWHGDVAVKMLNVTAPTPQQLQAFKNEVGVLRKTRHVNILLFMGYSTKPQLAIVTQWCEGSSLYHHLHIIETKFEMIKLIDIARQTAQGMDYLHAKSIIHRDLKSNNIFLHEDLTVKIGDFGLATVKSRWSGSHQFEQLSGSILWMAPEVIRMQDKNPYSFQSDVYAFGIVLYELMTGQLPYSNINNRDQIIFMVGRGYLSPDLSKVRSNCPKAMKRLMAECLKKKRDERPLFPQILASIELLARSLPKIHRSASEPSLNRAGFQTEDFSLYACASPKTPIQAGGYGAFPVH
Tyrosine-protein kinase Yes (Homo sapiens), sequence (P07947 2-543 limits assumed): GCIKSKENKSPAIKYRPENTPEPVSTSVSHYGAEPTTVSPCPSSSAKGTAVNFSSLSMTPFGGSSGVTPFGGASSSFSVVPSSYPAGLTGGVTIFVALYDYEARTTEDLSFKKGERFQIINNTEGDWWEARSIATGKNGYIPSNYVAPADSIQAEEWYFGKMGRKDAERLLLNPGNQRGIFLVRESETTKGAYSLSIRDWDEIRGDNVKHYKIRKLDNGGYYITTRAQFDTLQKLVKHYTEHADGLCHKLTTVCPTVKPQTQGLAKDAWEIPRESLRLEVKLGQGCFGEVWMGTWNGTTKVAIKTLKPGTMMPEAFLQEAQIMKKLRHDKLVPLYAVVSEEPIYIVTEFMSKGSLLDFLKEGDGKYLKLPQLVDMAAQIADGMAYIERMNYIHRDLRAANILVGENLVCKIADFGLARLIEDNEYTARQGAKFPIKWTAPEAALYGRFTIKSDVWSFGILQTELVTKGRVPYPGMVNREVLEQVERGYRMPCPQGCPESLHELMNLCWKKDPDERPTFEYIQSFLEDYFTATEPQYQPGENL
Serine/threonine-protein kinase B-raf (Homo sapiens), P15056 [V600E], sequence (P15056 whole entry V600E): as the sequence (P15056 whole entry) above, with V600E counted along it

**Q.** How did the inhibition [1] turn out when `COc1ccc(Nc2ncc(-c3ccccc3)o2)cc1OC` was run?
**A.** The inhibition was 4.23%.

**Q.** And the inhibition [2]?
**A.** Its inhibition is 7%.

**Q.** What about the inhibition [3] of the same compound?
**A.** The inhibition was 35.7%.

**Q.** And the inhibition [4]?
**A.** The inhibition was 1.28%.

**Q.** And the inhibition [5]?
**A.** The inhibition was 1.27%.

**Q.** What about the inhibition [6] of the same compound?
**A.** Its inhibition is -1.46%.

**Q.** And the inhibition [7]?
**A.** Its inhibition is 1.35%.

**Q.** What about the inhibition [8] of the same compound?
**A.** The inhibition was 0.52%.

**Q.** What about the inhibition [9] of the same compound?
**A.** Its inhibition is 2.34%.

**Q.** And the inhibition [10]?
**A.** Its inhibition is -0.64%.

**Q.** Which results are given for `Cc1nnc(-c2cccc(-c3ccc(C(=O)NCC4CC4)cc3)c2)o1`?
**A.** inhibition [1]: 4.17%; inhibition [2]: 5.35%; inhibition [3]: 7.53%; inhibition [4]: 4.93%; inhibition [5]: 7.42%; inhibition [6]: 8.68%; inhibition [7]: 6.82%; inhibition [8]: 7.4%; inhibition [9]: 5.64%; inhibition [10]: -0.41%

**Q.** Which inhibition [1] does the source give for `CCS(=O)(=O)c1ccc(OC)c(Nc2ncc(-c3cccc(C(C)=O)c3)o2)c1` here?
**A.** Its inhibition is 24.1%.

**Q.** And the inhibition [2]?
**A.** The inhibition was 18.6%.

**Q.** What about the inhibition [3] of the same compound?
**A.** The inhibition was 65.9%.

**Q.** And the inhibition [4]?
**A.** Its inhibition is 2.04%.

**Q.** What about the inhibition [5] of the same compound?
**A.** The inhibition was 1.3%.

**Q.** What about the inhibition [6] of the same compound?
**A.** The inhibition was 3.62%.

**Q.** What about the inhibition [7] of the same compound?
**A.** The inhibition was 6.17%.

**Q.** What about the inhibition [8] of the same compound?
**A.** The inhibition was 3.41%.

**Q.** What about the inhibition [9] of the same compound?
**A.** The inhibition was 5.84%.

**Q.** What about the inhibition [10] of the same compound?
**A.** Its inhibition is 5.57%.

**Q.** What does the source list for `CS(=O)(=O)Nc1ccc(-c2ccc3c(NC(=O)C4CC4)n[nH]c3c2)cc1`?
**A.** inhibition [1]: 13.6%; inhibition [2]: -0.59%; inhibition [3]: 4.94%; inhibition [4]: 1.11%; inhibition [5]: 3.42%; inhibition [6]: 4.42%; inhibition [7]: 6.73%; inhibition [8]: 4.74%; inhibition [9]: 6.11%; inhibition [10]: 4.35%

**Q.** What does the source list for `Cc1cc(O)cc(C)c1/C=C/c1cncc(C(=O)OC(C)(C)C)c1`?
**A.** inhibition [1]: 4.32%; inhibition [2]: 5.5%; inhibition [3]: 31.1%; inhibition [4]: 1.34%; inhibition [5]: 1.02%; inhibition [6]: 4.14%; inhibition [7]: 7.71%; inhibition [8]: 3.83%; inhibition [9]: 6.09%; inhibition [10]: 3.1%

**Q.** `Cc1c2ccc(N(C)c3ccnc(Nc4cccc(S(N)(=O)=O)c4)n3)cc2nn1C` was tested. Which inhibition [1] did it give?
**A.** The inhibition was 16.1%.

**Q.** What about the inhibition [2] of the same compound?
**A.** Its inhibition is 14.9%.

**Q.** And the inhibition [3]?
**A.** The inhibition was 62.8%.

**Q.** What about the inhibition [4] of the same compound?
**A.** Its inhibition is 0.81%.

**Q.** What about the inhibition [5] of the same compound?
**A.** The inhibition was 11.5%.

**Q.** And the inhibition [6]?
**A.** The inhibition was 9.33%.

**Q.** And the inhibition [7]?
**A.** Its inhibition is 9.79%.

**Q.** And the inhibition [8]?
**A.** The inhibition was 8.28%.

**Q.** And the inhibition [9]?
**A.** The inhibition was 12.5%.

**Q.** And the inhibition [10]?
**A.** Its inhibition is -1.01%.

**Q.** Which inhibition [1] does the source give for `CN(c1ccc(NC(=O)NCCN2CCOCC2)cc1)c1ccnc(Nc2ccc(CS(C)(=O)=O)cc2)n1` here?
**A.** Its inhibition is 6.95%.

**Q.** And the inhibition [2]?
**A.** Its inhibition is 1.4%.

**Q.** What about the inhibition [3] of the same compound?
**A.** The inhibition was 8.5%.

**Q.** And the inhibition [4]?
**A.** The inhibition was 0.58%.

**Q.** And the inhibition [5]?
**A.** The inhibition was 2.72%.

**Q.** What about the inhibition [6] of the same compound?
**A.** Its inhibition is 4.55%.

**Q.** And the inhibition [7]?
**A.** The inhibition was 7.4%.

**Q.** And the inhibition [8]?
**A.** The inhibition was 3.94%.

**Q.** What about the inhibition [9] of the same compound?
**A.** Its inhibition is 7.38%.

**Q.** What about the inhibition [10] of the same compound?
**A.** Its inhibition is 6.1%.

**Q.** `Cn1c(-c2nonc2N)nc2cnccc21` was tested. Which inhibition [1] did it give?
**A.** Its inhibition is 0.09%.

**Q.** What about the inhibition [2] of the same compound?
**A.** The inhibition was 1.37%.

**Q.** And the inhibition [3]?
**A.** The inhibition was 1.42%.

**Q.** What about the inhibition [4] of the same compound?
**A.** The inhibition was 3.27%.

**Q.** And the inhibition [5]?
**A.** Its inhibition is 1.74%.

**Q.** And the inhibition [6]?
**A.** Its inhibition is 4.15%.

**Q.** What about the inhibition [7] of the same compound?
**A.** The inhibition was 3.62%.

**Q.** And the inhibition [8]?
**A.** Its inhibition is 4.29%.

**Q.** What about the inhibition [9] of the same compound?
**A.** Its inhibition is 3.98%.

**Q.** And the inhibition [10]?
**A.** Its inhibition is 2.49%.
